Most compounds without a hit are left out; they make up all but 3.9% or so of the library.
CCHFV vOTU inh: CCHFV vOTU protease inhibitors, primary screen, biochemical, Pep-AMC substrate, fluorescence | 370,000 compounds, 0.55% hits | Crimean-Congo hemorrhagic fever virus L polyprotein viral ovarian tumor (vOTU) protease … | inhibition, % at 11.5 µM; in the data active = inhibition above about 30%; note: 0% = vehicle wells with enzyme and 100% = no enzyme wells
Bead autofluor: compound fluorescence in toxin protease inhibitor counterscreen | AID 624483 | compound autofluorescence counterscreen, microsphere flow cytometry; active compounds read high | fluorescence intensity (test concentration not listed) | 360,000 compounds, 3.1% hits; in the data active = fluorescence intensity above about 16000; inconclusive = no clear call, values can overlap the other calls
Anthrax LF inh2: Bacillus anthracis LF protease inhibitors, primary screen, biochemical, multiplex microsphere, MLPCN library. multiplex microsphere protease cleavage assay. AID 588501, 2011. inhibition, % at 10 µM. Lethal factor (Bacillus anthracis), P15917. 360,000 compounds, 0.12% hits; note: plate controls were buffer without enzyme for full effect and enzyme alone for no effect
Target sequence (P15917 whole entry, looked up): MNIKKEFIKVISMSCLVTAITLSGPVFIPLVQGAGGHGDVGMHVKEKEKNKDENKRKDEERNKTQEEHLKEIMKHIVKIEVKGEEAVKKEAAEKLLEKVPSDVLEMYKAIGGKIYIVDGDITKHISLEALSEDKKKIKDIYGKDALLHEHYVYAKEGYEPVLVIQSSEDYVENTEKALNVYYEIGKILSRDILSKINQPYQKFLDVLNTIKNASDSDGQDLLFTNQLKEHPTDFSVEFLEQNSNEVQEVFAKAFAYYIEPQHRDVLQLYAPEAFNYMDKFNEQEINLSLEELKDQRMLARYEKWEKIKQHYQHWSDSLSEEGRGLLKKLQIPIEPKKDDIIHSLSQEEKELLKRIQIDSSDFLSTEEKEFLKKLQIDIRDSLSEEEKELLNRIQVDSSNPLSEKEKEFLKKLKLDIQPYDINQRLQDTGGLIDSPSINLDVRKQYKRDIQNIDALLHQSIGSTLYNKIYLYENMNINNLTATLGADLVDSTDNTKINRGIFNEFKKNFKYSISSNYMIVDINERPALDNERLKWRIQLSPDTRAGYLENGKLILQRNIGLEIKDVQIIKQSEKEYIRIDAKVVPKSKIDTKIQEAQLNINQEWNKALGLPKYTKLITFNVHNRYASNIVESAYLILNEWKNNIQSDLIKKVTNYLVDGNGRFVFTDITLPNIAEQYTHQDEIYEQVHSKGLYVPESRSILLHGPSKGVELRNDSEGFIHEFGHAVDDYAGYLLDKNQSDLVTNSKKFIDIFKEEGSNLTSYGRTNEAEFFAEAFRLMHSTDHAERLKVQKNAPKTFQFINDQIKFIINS
3CLpro inhibitor: SARS-CoV 3CLpro protease inhibitors, primary screen, biochemical, quenched FRET | Replicase polyprotein 1ab (Severe acute respiratory syndrome coronavirus), P0C6X7 | recombinant SARS-CoV 3CLpro, quenched FRET peptide cleavage | inhibition, % at 6 µM | 290,000 compounds, 0.14% hits | AID 1706, 2009; in the data active = inhibition above about 12%
BoNT-F LC inh: BoNT/F light chain protease inhibitors, primary screen, biochemical, flow cytometry, MLPCN library; AID 588497, 2011; 360,000 compounds, 0.22% hits; Botulinum neurotoxin type F light chain protease (Clostridium botulinum); Multiplex microsphere protease cleavage assay; inhibition, % at 10 µM; in the data active = inhibition above about 35%, passing the limit was not always enough; inconclusive = no clear call, values can overlap the other calls; note: plate controls were buffer without enzyme for full effect and enzyme alone for no effect
BoNT A protease: BoNT/A light chain protease inhibitors, primary screen, biochemical, flow cytometry, MLPCN library; Botulinum neurotoxin type A light chain protease (Clostridium botulinum A str. ATCC 3502); multiplex microsphere protease substrate cleavage; inhibition, % at 10 µM; 360,000 compounds, 0.17% hits; note: plate controls were buffer without enzyme for full effect and enzyme alone for no effect
Starred values were filed as active, the others as inactive; ? = inconclusive; nt = not tested or not shown. Cut-off read from the data, not from the text of the source, unless noted: active = inhibition above about 30%; inconclusive = no clear call, values can overlap the other calls; inactive = below that.

SMILES	CCHFV vOTU inh	Bead autofluor	Anthrax LF inh2	3CLpro inhibitor	BoNT-F LC inh	BoNT A protease
CCn1nc(C(=O)Nc2ccc(Cl)c(S(=O)(=O)N3CCOCC3)c2)c2ccccc2c1=O	6	?	-3	nt	3	0
COn1c(-c2ccc(Cl)cc2)nc2ccc(Cl)cc21	4	23040*	-2	1	-1	0
CCN(CC)c1nc2n(c(=O)n1)CCN2CC	-2	21466*	-2	9	1	2
C(=N\Nc1nc(-c2ccccc2)cs1)/c1cccnc1	-3	23863*	-6	-2	-10	-5
O=C(O)/C(=C\c1ccco1)NC(=O)c1cccc2ccccc12	9	20299*	-1	2	10	8
CSc1nc2sc3c(c2c(=O)n1C1CCCCC1)CCN(C)C3	-3	5818	0	1	-21	0
N#C/C(=C\Nc1ccc2c(c1)OCCO2)c1nc(-c2ccccc2)cs1	1	2225	1	3	1	1
Cc1nc(CN(C)C(=O)c2cc(COc3ccc4ncccc4c3)on2)cs1	0	4730	-8	-5	-6	-2
O=C(Nc1nc(-c2cccs2)c(-c2cccs2)s1)C1CCCC1	2	2200	-1	3	-6	2
COCCn1nnnc1CN(Cc1ccco1)Cc1cc2cc3c(cc2[nH]c1=O)OCO3	-24	23147*	0	1	-1	0
O=[N+]([O-])c1ccc(O)c(/C=N/NC2=NS(=O)(=O)c3ccccc32)c1	-15	2644	1	5	41*	6
CCCCn1nc(NC(=O)c2cccs2)c2cc3ccccc3nc21	-4	21346*	1	2	4	3
COC(=O)c1cc(-c2cc(F)cc(OC)c2)c(=O)n2c1CCC2	-2	nt	nt	nt	nt	nt
Cc1n[nH]c(=O)nc1N/N=C/c1ccco1	8	2803	2	-1	-4	-2
Cc1c(Br)cc(C(=O)NC2CCCCC2)c(C)c1C	0	23067*	0	4	-2	?
CCC(NC(=O)c1ccc2c(c1)c(C)c(C)n2Cc1ccc(-c2ccccc2C#N)cc1)c1ccccc1 (stereo not drawn)	11	nt	nt	nt	nt	nt
CCN(CC)CCCN1C(=O)C(O)=C(C(=O)c2sc(C)nc2C)C1c1ccco1 (stereo not drawn)	-1	19534*	-3	1	13	10
O=C(NCc1ccc(F)cc1)C1CCN(S(=O)(=O)c2cccc3nonc23)CC1	15	3669	-1	-6	6	1
COC(=O)[C@]12C[C@H](CC(=O)N3CCC(c4ccccc4)CC3)C(=O)N(Cc3ccco3)C1=C[C@H](C1CCCC1)O[C@@H]2C	10	nt	nt	nt	nt	nt
COC(=O)c1[nH]c2ccccc2c1NS(=O)(=O)c1ccc(F)c(C)c1	3	16616*	-3	4	-2	0
Cc1ccc(-n2c(N)c(C(=O)NCc3ccco3)sc2=S)cc1	6	2957	-6	4	3	-1
N#CCCN1CCN(C(=S)c2ccc(-c3ccc(Cl)cc3)o2)CC1	nt	20131*	11	3	0	?
CC(C)C(NC(=O)c1ccccc1F)C(=O)NCc1ccc(F)cc1 (stereo not drawn)	-1	3543	1	2	-1	-2
CC(OC(=O)C1=COCCO1)C(=O)Nc1ncc(Cl)cc1Cl (stereo not drawn)	-6	5798	-2	nt	?	0
O=C(OCc1ccccc1)Oc1cncc(C(=O)O)c1	-1	16938*	-6	-2	-5	-3
SMILES	CCHFV vOTU inh	Bead autofluor	Anthrax LF inh2	3CLpro inhibitor	BoNT-F LC inh	BoNT A protease
CCOC(=O)C1(C)CCCN1C(=O)c1cccc(F)c1 (stereo not drawn)	15	3606	-1	nt	1	0
C#CCNC(=O)C[C@@H]1C(=O)N(CC=C)/C2=C/CCCCC[C@]21C(=O)OCC	1	nt	nt	nt	nt	nt
Cc1ccnc(-n2c(-c3ccccc3)nc3ccccc3c2=O)c1	7	19731*	0	1	1	4
N#Cc1sc2nc(-c3ccccc3)cc(-c3ccco3)c2c1N	59*	4421	5	-2	-14	13
CCOC(=O)c1c(NC(=O)c2ccccc2N(C)S(=O)(=O)c2ccccc2)sc2c1CCCC2	17	2463	-1	5	-2	0
O=S(=O)([O-])CCC[n+]1c(/C=C\Nc2ccccc2)oc2ccc(-c3ccccc3)cc21	nt	nt	nt	-30	nt	nt
CCOC(=O)c1ccc(NC(=O)COC)cc1	-7	9164	-1	-1	8	1
C=CCOc1c(CCC)cc(CCC)cc1C(N)=O	3	3334	-2	4	0	0
C[C@H]1NC(=O)[C@@]2(C)[C@@H](c3ccccc3)[C@H]3COc4ccccc4[C@@H]3N2C1=O	4	4076	8	nt	4	0
CCOC(=O)[C@]12CCCCC/C=C\1N(Cc1ccc(OC)cc1)C(=O)[C@H]2CC(=O)N1CCSCC1	6	nt	nt	nt	nt	nt
COc1ccc(C(=O)COC(=O)[C@H](C)Nc2ccc(C(F)(F)F)cc2[N+](=O)[O-])cc1	19	3860	-4	5	-17	0
Cc1ccc2c(c1)N(CCC(=O)NCC1COc3ccccc3O1)C(=O)CO2 (stereo not drawn)	-5	21396*	-6	3	3	1
Cc1ccc(C(=O)N(c2ccccn2)C(C)c2ccco2)cc1C (stereo not drawn)	1	21171*	-3	6	4	?
Cc1cc(C(=O)CSc2n[nH]c(N)n2)c(C)n1-c1ccc(F)cc1	-2	22336*	-3	-1	-3	?
O=C(O)COn1c(-c2ccc(Cl)cc2)nc2ccc(Cl)cc21	9	2456	-2	-2	-4	0
O=C(NCCN1C(=O)C2C3C=CC(C3)C2C1=O)c1cc(F)cc(F)c1 (stereo not drawn)	-4	nt	nt	nt	nt	nt
O=C1c2ccccc2C(=O)N1C/C=C/c1ccccc1	9	3971	3	-6	-3	0
O=C(Cc1cccs1)N1CCN(S(=O)(=O)c2ccc(Cl)c(C(F)(F)F)c2)CC1	2	2899	-11	nt	-9	0
CCCCNC(=S)NNC(=O)c1ccco1	-1	16637*	-2	-2	0	0
COc1cc(-c2nc3cc(C)ccn3c2NC2CCCCC2)ccc1-c1ccc(C(C)=O)cc1	3	23646*	-3	nt	18	-3
Fc1ccc(CNc2ccc(CNc3ncn[nH]3)cc2)cc1	-14	21380*	-4	-5	4	6
C/C(=N\O)c1ccc2c3ccccc3n(C)c2c1	-21	21762*	-4	1	-8	?
O=C(c1cccn2c(=O)c3ccccc3nc12)N1CCC2(CC1)OCCO2	-49	22328*	-1	1	-1	-1
COc1ccccc1N(CC(=O)NC(C)(C)C)C(=O)C1CSC(=O)C1 (stereo not drawn)	15	9323	-9	0	12	0
O=C1c2ccccc2C(=O)N1CCc1nc(-c2ccncc2)no1	0	19470*	-8	1	2	2
Cn1c(CN2CCOCC2)nc2cc(NC(=O)COc3ccc([N+](=O)[O-])cc3)ccc21	-3	4481	-1	-5	-3	-1

Bioassay records deposited in PubChem by several laboratories.
